In the library only some 2.7% were active in any assay of this set; here they are far more common.
IDE cell inh – cellular human IDE inhibition. inhibition, % at 5.59 µM. HEK cells, FAbetaB cleavage, fluorescence polarization. P14735. 320,000 tested, 0.41% active;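 active = percent inhibition above the average of all tested compounds plus 3 SD, set per screening campaign, cut at about 16% in these data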;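 also: IDE supplied by intact live HEK cells; FP after avidin binding of uncleaved biotin substrate so inhibition keeps polarization high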
TMEM16A inh – blocks the mouse calcium-activated chloride channel TMEM16A; AID 588511; 310,000 tested, 1.2% active; normalized B-score (activity score, 25-100; higher = stronger inhibition) at 10 µM; Q8BHY3; HEK293 TMEM16A/YFP iodide influx fluorescence, ionomycin;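 active = ratio plate-corrected score three or more library SD toward inhibition, starting fluorescence score within five deviations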;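 also: score derived from kinetic fluorescence span divided by baseline fluorescence per well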
IDE act – activators of human insulin-degrading enzyme in cells; AID 493087; activation, % at 5.96 µM; P14735; 340,000 tested, 0.073% active; HEK cells, FAbeta-B cleavage, fluorescence polarization; 0% vehicle, 100% cell-free pure enzyme wells;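 active = activation above the mean of all tested compounds plus 3 SD, set per screening campaign, cut at about 17% in these data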
CHT block – human CHT choline transport inhibition; 310,000 tested, 0.86% active; Q9GZV3; B-score at 10 µM; CHT-expressing cells, membrane potential dye, choline response; stronger effect = lower value; AID 488975;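 active = B-score over 3 SD under the library average, and starting fluorescence ratio not unusually high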;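 also: choline stimulus applied at its EC90 after an EC20 pre-addition; B-score computed on integrated fluorescence ratio after choline addition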
Target sequence (Q9GZV3 whole entry, looked up): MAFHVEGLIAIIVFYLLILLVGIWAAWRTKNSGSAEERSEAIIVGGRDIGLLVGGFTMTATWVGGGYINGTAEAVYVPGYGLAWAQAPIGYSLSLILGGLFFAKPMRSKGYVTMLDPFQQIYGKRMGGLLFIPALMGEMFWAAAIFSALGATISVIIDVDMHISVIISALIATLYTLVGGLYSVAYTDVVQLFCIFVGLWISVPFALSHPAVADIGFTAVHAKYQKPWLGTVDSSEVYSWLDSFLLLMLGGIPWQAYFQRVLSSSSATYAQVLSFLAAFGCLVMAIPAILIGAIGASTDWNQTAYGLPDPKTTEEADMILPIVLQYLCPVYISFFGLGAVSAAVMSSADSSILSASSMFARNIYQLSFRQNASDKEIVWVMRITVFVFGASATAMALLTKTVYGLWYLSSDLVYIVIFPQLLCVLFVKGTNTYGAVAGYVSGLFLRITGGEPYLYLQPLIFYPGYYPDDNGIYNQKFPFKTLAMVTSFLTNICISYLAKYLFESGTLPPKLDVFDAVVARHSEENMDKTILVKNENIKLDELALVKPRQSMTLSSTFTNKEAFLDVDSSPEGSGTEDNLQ
CHT allo act – human CHT allosteric activation; B-score at 10 µM; Q9GZV3; 310,000 tested, 0.49% active; CHT-expressing cells, membrane potential dye, choline EC20; stronger effect = higher value; LV-AA mutant CHT in HEK293 cells;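 active = initial fluorescence not abnormally high and integrated response B-score, plate-corrected, over 3 SD above library mean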
TMEM16A act – mouse TMEM16A channel activation, primary screen | Q8BHY3 | HEK293 TMEM16A/YFP-H148Q/I152L, iodide quench fluorescence; stronger effect = lower value | B-score at 10 µM | 340,000 tested, 0.3% active;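 active = fluorescence-ratio B-score plate-corrected deviation score at least 3 library SD below zero, with starting fluorescence score within 5 deviations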;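 also: channel opened by trigger with iodide after compound preincubation; score built on the fluorescence ratio of max minus min over baseline; more negative score means more quench and so TMEM16A activation or potentiation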
CHT activ conf – human CHT activation, confirmatory screen | activation, % at 10 µM | CHT-expressing cells, membrane potential dye fluorescence (FDSS); % of choline EC20–EC90 response window; HEK293 expressing CHT LV-AA mutant; choline added at its EC20 | 2,500 tested, 91% active | AID 504833 | shares compounds with CHT allo act;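 active = primary screen active, with duplicate mean activation above negative control mean plus 3 SD, cut at about 11% in these data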
HEK293 MP dye – counter-screen for CHT activators: effect in parental HEK293 cells; shares compounds with CHT allo act; membrane potential dye fluorescence (FDSS); measured after EC20 choline addition; ratio readout change at 10 µM, hits read low; 2,500 tested, 62% active;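 active = duplicate-averaged ratio beyond 3 SD from buffer wells, up or down, though filed actives are nearly all decreases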
Large screens that a line does not name were inactive (follow-up assays come after a bar, where shown).

O=C(O)CSc1nc2ccccc2[nH]1	none
Cc1nc2sc3c(c2c(=N)n1N)CC(C)(C)OC3	CHT allo act 8.4 | CHT activ conf 63 | HEK293 MP dye -47
N#CCCN(C(=O)COC(=O)c1ccc(S(=O)(=O)N2CCCC2)cc1)c1cccc(Cl)c1	none (no result: TMEM16A inh, CHT block, CHT allo act)
CC(=O)C[C@@H](O)CC(=O)[C@@H]1OC(=O)[C@@H](C)CCCCc2ccccc21	none (no result: TMEM16A inh, CHT block, CHT allo act, TMEM16A act)
CN(CCOc1ccccc1)CC(=O)Nc1ccc(Cl)c(S(=O)(=O)N(C)C)c1	CHT allo act 7 | CHT activ conf inactive | HEK293 MP dye inactive
Cc1ccccc1Nc1c(-c2ccc(N3CCOCC3)cc2)nc2ncccn12	none | CHT activ conf 24.8 | HEK293 MP dye -53.1
CCOc1cc(N2CCOCC2)c(OCC)cc1NC(=O)COC(=O)c1cc2ccccc2cc1O	CHT allo act 7.5 | CHT activ conf 17 | HEK293 MP dye inactive
O=C(CSc1cccc[n+]1[O-])Nc1cc(Cl)ccc1[N+](=O)[O-]	none (no result: TMEM16A inh, CHT block, CHT allo act)
Cc1nnc(Nc2ccc3c(c2)ncn3C)c2ccccc12	none | CHT activ conf 33 | HEK293 MP dye -47
Cc1ccccc1Cn1c(=N)n(CC(O)c2ccco2)c2ccccc21 (centres undefined)	none
Cc1noc(C)c1COc1ccccc1C(=O)NCCc1ccc(F)cc1	none (no result: IDE cell inh, TMEM16A inh, CHT block, CHT allo act)
CCCCCCCCC1=NCCc2c1[nH]c1ccccc21	none | CHT activ conf 48.4 | HEK293 MP dye inactive
CC1=Nc2ccc(C)c3nc(C)cc(c23)N1c1ccc(C)cc1	CHT allo act 8.53 | CHT activ conf 41.5 | HEK293 MP dye -59.8
NC(N)=Nc1nc(-c2ccccc2)c2ccccc2n1	CHT allo act 8.07 | CHT activ conf 24.1 | HEK293 MP dye -52.1
COc1ccccc1OCC(=O)Nc1ccc2c(c1)n(C)c(=O)n2C	CHT allo act 6.6 | CHT activ conf 63 | HEK293 MP dye -53
CCn1cc(S(=O)(=O)c2ccc(OC)cc2)c(=O)c2cc(F)c(N3CCN(C)CC3)cc21	none | CHT activ conf 59 | HEK293 MP dye -48
Cc1nnc(SCCn2c(N3CCN(C)CC3)nc3c2c(=O)n(C)c(=O)n3C)s1	CHT allo act 7.7 | CHT activ conf 46 | HEK293 MP dye -70
Cc1ccc(CNC(=O)c2ccccc2NS(C)(=O)=O)cc1	none
Cc1nc(N2CCN(C)CC2)c2sc(=S)n(C)c2n1	none | CHT activ conf 33.1 | HEK293 MP dye -49.6
O=C(CCCCn1c(=O)c2ccccc2n(Cc2ccccc2)c1=O)NC1CCN(Cc2ccccc2)CC1	none | CHT activ conf 34.9 | HEK293 MP dye -28.7
Cc1cc(-c2nc(C)c(-c3nnc(SCC(=O)Nc4ccc(Cl)cc4)n3C)s2)no1	none (no result: IDE act)
CCOC(=O)N1CCN(C(=O)c2c[nH]c3ccc(S(=O)(=O)N(C)c4ccccc4C)cc3c2=O)CC1	none
CCOC(=O)C1=CN(Cc2ccco2)S(=O)(=O)N(CC)C1c1ccccc1 (centres undefined)	none (no result: IDE cell inh, TMEM16A inh, CHT block, CHT allo act, TMEM16A act)
COC(=O)[C@]1(C)N[C@H](c2ccc(-c3ccc(Cl)c(Cl)c3)c(OC)c2)[C@@H]2C(=O)N(C)C(=O)[C@@H]21	none
Cc1ccccc1SCC(=O)Nc1cc(C(F)(F)F)ccc1N1CCOCC1	TMEM16A inh 100 | CHT activ conf 36 | HEK293 MP dye inactive
Cc1[nH]c2ccccc2c1/C=N/Nc1ccc([N+](=O)[O-])cc1	none | CHT activ conf 17 | HEK293 MP dye inactive
O=C(NC1CCCC1)c1cnn2c(C(F)(F)F)cc(-c3ccco3)nc12	none
COc1ccc2[nH]cc(CCNC(=O)CC[C@H]3O[C@@H](n4cc(C)c(=O)[nH]c4=O)C[C@@H]3O)c2c1	none (no result: IDE cell inh, TMEM16A inh, CHT block, CHT allo act, TMEM16A act)
CCOC(=O)c1nnn2c1nc(N1CCN(C)CC1)c1ccccc12	CHT allo act 8.61 | CHT activ conf 58.1 | HEK293 MP dye -67.4
CC[C@H](C)[C@H]1CNC(=O)C(=O)N1CC1CCN(CCCc2ccc(OC)c(OC)c2)CC1	none (no result: IDE cell inh, TMEM16A inh, CHT block, CHT allo act, TMEM16A act)
Cc1cc2nc(C)n(CCCN)c2cc1C	CHT allo act 8.4 | CHT activ conf 69 | HEK293 MP dye -73
COc1cccc(-c2nc(-c3ccccc3)no2)c1	none
O=C(NC1CCN(c2ncccn2)CC1)c1ccccc1Cl	none
Cc1cnccc1CN(C)C(=O)CC1C(=O)NCCN1CC1CCCCC1 (centres undefined)	CHT allo act 7.7 | CHT activ conf inactive | HEK293 MP dye inactive
COc1ccc(CNC(=O)CN(C)S(=O)(=O)c2ccc3c(c2)c(=O)n(C)c(=O)n3C)cc1	none
N#CC1(NC(=O)COC(=O)c2nc(Cl)c(Cl)c(N)c2Cl)CCCCC1	none
Cn1c(SCC(=O)NCC2CCCO2)ncc(C(=O)Nc2ccc(Cl)cc2)c1=O (centres undefined)	none
CCC(=O)NNC(=O)c1cc(COc2cc(Cl)cc(Cl)c2)on1	none
COc1ccc(S(=O)(=O)N2CCOCC2)cc1NC(=O)CSc1nnc2c(n1)[nH]c1ccccc12	none
CC(=O)Nc1ccc(C(=O)N/N=C/c2cc(Br)cc(Br)c2O)cc1	none
CCOc1ccc(NC(=O)/C(C#N)=C\c2ccc(N3CCCC3)c(C)c2)cc1	none (no result: IDE cell inh, TMEM16A inh, CHT block, CHT allo act)
COc1ccc(C(=O)NC(=O)CSc2nc3nc(C)cc(C)n3n2)cc1	none (no result: TMEM16A inh, CHT block, CHT allo act)
O=C(Nn1cnnc1)c1ccc(F)cc1	none
Cc1cc(C(=O)CCC(=O)NCC2COc3ccccc3O2)c(C)s1 (centres undefined)	none
CCN(CC)CCn1c2ccc(F)cc2c2nc(C)sc21	none | CHT activ conf 27 | HEK293 MP dye -63
COc1ccccc1C(=O)Nc1ccnn1C1CCN(C/C=C/c2ccc(F)cc2)CC1	none | CHT activ conf inactive | HEK293 MP dye inactive
Cc1[nH]c(=O)nc(SCc2cccc(Cl)c2)c1C#N	none
CC/C(=C/c1sc2ccc(C)cc2[n+]1CCCS(=O)(=O)[O-])SC	CHT allo act 6.8 (no result: IDE act, TMEM16A act) | CHT activ conf 48 | HEK293 MP dye inactive
COc1cc(/C=C(\C#N)C(=O)Nc2cccc(C(=O)O)c2)ccc1OCc1ccc(F)cc1	none
CCN(CC)c1nc2c(c(=O)[nH]c(=O)n2C)n1Cc1ccccc1	none
COc1ccc(CNc2ccc3c(c2)nc(C)n3C)cc1OC	CHT allo act 6.62 | CHT activ conf 26.2 | HEK293 MP dye -47.6
O=C1c2ccccc2C(=O)N1CC(O)Cn1nnc2ccccc21 (centres undefined)	none
CSCC[C@H](NC(=O)Cc1c(C)c2cc3c4c(oc3cc2oc1=O)CCCC4)C(=O)O	none
Cc1cc(NCCNC2=CC(=O)CCC2)nc2ccccc12	none | CHT activ conf 48.0 | HEK293 MP dye -47.3
CC1CCCC(NC(=O)CCNC(=O)c2ccc(Cl)cc2)C1C (centres undefined)	none
CCOc1ccc(Cl)cc1CNCCCSc1nc(C)cc(C)n1	none
